Measured values taken from PubChem BioAssay (EPA / NIEHS).
Calls of active or inactive are those of the source. How the source made its calls: active means hit-call score of the fitted dose curve at least 0.9, where 1 is the maximum; inactive means score below 0.9.

Legend:
Settings in all cases: mRNA level, 48 h; actives raise or lower the signal
[1] = read-out: Broad substrate specificity ATP-binding cassette transporter ABCG2 (Homo sapiens) (UniProt Q9UNQ0); experiment: LTEA_HepaRG_ABCG2: Life Technologies and Expression Analysis (LTEA) Assay for ABC Transporter (ABCG2) using HepaRG (AID 2283465)
In short: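 Read-out is ABCG2 mRNA induction or loss quantified by qRT-PCR after 48 h chemical treatment of human HepaRG cells, normalized to three housekeeping genes. Concentrations reached 100 uM top in half-log steps; fitting was bidirectional against 0.5% DMSO.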

[2] = read-out: ATP-citrate lyase (ACLY), ACLY (gene 47); experiment: LTEA_HepaRG_ACLY: Life Technologies and Expression Analysis (LTEA) Assay for ATP-citrate lyase (ACLY) using HepaRG (AID 2283466)
In short: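 HepaRG, 48 h exposure, 8-pt half-log dilutions (top 100 uM), 0.5% DMSO. Readout: ACLY mRNA, TaqMan qRT-PCR, housekeeping-normalized (ACTB/GAPDH/POLR2A). Bidirectional curve fit vs DMSO.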

[3] = read-out: Peroxisomal acyl-coenzyme A oxidase 1 (ACOX1) gene, ACOX1 (gene 51); experiment: LTEA_HepaRG_ACOX1: Life Technologies and Expression Analysis (LTEA) Assay for Peroxisomal acyl-coenzyme A oxidase 1 (ACOX1) gene using HepaRG (AID 2283467)
In short: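 Measured by qRT-PCR against three housekeeping genes: ACOX1 transcript change in human HepaRG cells after 48 h dosing. Concentrations ran up to 100 uM in half-log steps. Curves were fitted bidirectionally relative to 0.5% DMSO.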

[4] = read-out: Alkaline Phosphatase, Placental (ALPP) gene, ALPP (gene 250); experiment: LTEA_HepaRG_ALPP: Life Technologies and Expression Analysis (LTEA) Assay for Alkaline Phosphatase, Placental (ALPP) gene using HepaRG (AID 2283468)
In short: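 Expression of ALPP was quantified by qRT-PCR against three housekeeping genes in human HepaRG cultures treated for 48 h with an eight-point concentration series up to 100 uM. Activity in either direction was fitted relative to 0.5% DMSO.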

[5] = read-out: Bcl-2 (BAD) gene, BAD (gene 572); experiment: LTEA_HepaRG_BAD: Life Technologies and Expression Analysis (LTEA) Assay for Bcl-2 (BAD) gene using HepaRG (AID 2283469)
In short: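 BAD transcript change, measured by qRT-PCR against three housekeeping genes and fitted in both directions relative to 0.5% DMSO, after 48 h chemical treatment of human HepaRG liver cells at concentrations up to 100 uM.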

[6] = read-out: Bcl-2 (BAX) gene, BAX (gene 581); experiment: LTEA_HepaRG_BAX: Life Technologies and Expression Analysis (LTEA) Assay for Bcl-2 (BAX) gene using HepaRG (AID 2283470)
In short: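 Differentiated HepaRG cells exposed 48 h in serum-free induction medium, eight half-log concentrations from 100 uM, in duplicate, 0.5% DMSO vehicle. BAX mRNA by TaqMan qRT-PCR, normalised to ACTB, GAPDH and POLR2A.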

[7] = read-out: adenosine kinase (ADK) gene, ADK (gene 132); experiment: LTEA_HepaRG_ADK: Life Technologies and Expression Analysis (LTEA) Assay for adenosine kinase (ADK) gene using HepaRG (AID 2283471)
In short: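 Differentiated HepaRG cells dosed 48 h in serum-free induction medium, 0.5% DMSO vehicle, eight half-log concentrations from 100 uM, in duplicate. ADK mRNA by TaqMan qRT-PCR normalised to ACTB, GAPDH, POLR2A; bidirectional fit versus DMSO.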

[8] = read-out: Alpha-fetoprotein (AFP) gene, AFP (gene 174); experiment: LTEA_HepaRG_AFP: Life Technologies and Expression Analysis (LTEA) Assay for Alpha-fetoprotein (AFP) gene using HepaRG (AID 2283472)
In short: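 Differentiated human HepaRG cells exposed 48 h in serum-free induction medium, 8-point half-log series from 100 uM in 0.5% DMSO, duplicate. AFP mRNA by qRT-PCR, normalized to ACTB, GAPDH, POLR2A; bidirectional fit vs DMSO.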

[9] = read-out: BCL2L11 (gene 10018); experiment: LTEA_HepaRG_BCL2L11: Life Technologies and Expression Analysis (LTEA) Assay for Bcl-2 (BCL2L11) gene using HepaRG (AID 2283473)
In short: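 Cells were plated, cultured 48 h, switched to serum-free induction medium, then dosed in duplicate for 48 h at eight half-log concentrations up to 100 uM. Lysates underwent RNA isolation and TaqMan qRT-PCR; gain or loss versus DMSO was fitted.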

[10] = read-out: Apolipoprotein A-V (APOA5) gene, APOA5 (gene 116519); experiment: LTEA_HepaRG_APOA5: Life Technologies and Expression Analysis (LTEA) Assay for Apolipoprotein A-V (APOA5) gene using HepaRG (AID 2283474)
In short: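 Human liver HepaRG cells are treated 48 h with test chemicals (100 uM top, half-log dilutions, 0.5% DMSO). APOA5 mRNA induction or loss is measured by qRT-PCR relative to vehicle.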

Broad substrate specificity ATP-binding cassette transporter ABCG2 (Homo sapiens), sequence (Q9UNQ0 whole entry, looked up): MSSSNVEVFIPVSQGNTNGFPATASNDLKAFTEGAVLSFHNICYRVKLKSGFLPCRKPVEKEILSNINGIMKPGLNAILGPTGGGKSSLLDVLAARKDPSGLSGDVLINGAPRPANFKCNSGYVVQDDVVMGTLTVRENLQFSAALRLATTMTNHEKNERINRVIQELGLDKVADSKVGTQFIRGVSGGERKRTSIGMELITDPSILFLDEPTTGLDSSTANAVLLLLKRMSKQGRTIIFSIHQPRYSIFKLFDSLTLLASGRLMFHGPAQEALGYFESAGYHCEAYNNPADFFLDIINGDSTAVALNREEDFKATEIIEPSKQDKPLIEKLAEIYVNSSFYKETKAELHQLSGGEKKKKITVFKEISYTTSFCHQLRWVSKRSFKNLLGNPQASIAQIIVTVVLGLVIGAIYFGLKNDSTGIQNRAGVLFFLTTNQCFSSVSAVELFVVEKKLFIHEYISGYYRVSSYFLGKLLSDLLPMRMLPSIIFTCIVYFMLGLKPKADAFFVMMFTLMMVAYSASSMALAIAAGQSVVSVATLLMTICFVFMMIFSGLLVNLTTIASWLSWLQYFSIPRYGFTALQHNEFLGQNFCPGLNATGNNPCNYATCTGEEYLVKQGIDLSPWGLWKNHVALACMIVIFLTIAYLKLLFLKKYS

Row | SMILES | outcome [1] | outcome [2] | outcome [3] | outcome [4] | outcome [5] | outcome [6] | outcome [7] | AC50 [8] | outcome [9] | outcome [10] | AC50 [1] | AC50 [2] | AC50 [3] | AC50 [7] | outcome [8] | AC50 [9] | AC50 [10] | AC50 [4] | AC50 [6] | AC50 [5]
1 | Clc1cc(Cl)c2c(c1)N=C1CCCCCN1C2 | inactive | inactive | inactive | inactive | inactive | inactive | inactive | 25 µM (active) | inactive | inactive |  |  |  |  |  |  |  |  |  | 
2 | CC/C(=C(/CC)c1ccc(O)cc1)c1ccc(O)cc1 |  |  |  | inactive | inactive | inactive |  |  |  |  | 50 µM (active) | 50 µM (active) | 93.1 µM (active) | 94.1 µM (active) | inactive | 88.8 µM (active) | 50 µM (active) |  |  | 
3 | O=c1ccc2ccccc2o1 | inactive | inactive | inactive | inactive | inactive | inactive | inactive |  | inactive | inactive |  |  |  |  | inactive |  |  |  |  | 
4 | CO[C@H]1/C=C/O[C@@]2(C)Oc3c(C)c(O)c4c(O)c(c(/C=N/N5CCN(C)CC5)c(O)c4c3C2=O)NC(=O)/C(C)=C\C=C\[C@H](C)[C@H](O)[C@@H](C)[C@@H](O)[C@@H](C)[C@H](OC(C)=O)[C@@H]1C | inactive | inactive | inactive |  | inactive | inactive | inactive | 13 µM (active) | inactive | inactive |  |  |  |  |  |  |  | 31.2 µM (active) |  | 
5 | CC(C)(c1cc(Br)c(O)c(Br)c1)c1cc(Br)c(O)c(Br)c1 | inactive | inactive |  | inactive | inactive |  |  |  | inactive | inactive |  |  | 89.1 µM (active) | 92.5 µM (active) | inactive |  |  |  | 22.6 µM (active) | 
6 | CCCCCc1ccc(N)cc1 | inactive | inactive | inactive | inactive | inactive | inactive | inactive |  | inactive | inactive |  |  |  |  | inactive |  |  |  |  | 
7 | Clc1ccccc1C(c1ccccc1)(c1ccccc1)n1ccnc1 |  |  |  |  |  |  |  | 20.1 µM (active) |  |  | 37.5 µM (active) | 8.91 µM (active) | 60 µM (active) | 93 µM (active) |  | 50 µM (active) | 20.8 µM (active) | 9.09 µM (active) | 12.3 µM (active) | 91.3 µM (active)
8 | CN(C[C@@H](CC[N+]12CCC(C3CCCCC3)(CC1)CC2)c1ccc(Cl)c(Cl)c1)C(=O)c1cc(C(F)(F)F)cc(C(F)(F)F)c1 | inactive | inactive |  |  | inactive | inactive | inactive | 23.2 µM (active) | inactive |  |  |  | 63.5 µM (active) |  |  |  | 8.93 µM (active) | 3.14 µM (active) |  | 
9 | O=C1O[C@H]([C@@H](O)CO)C(O)=C1O | inactive | inactive | inactive | inactive | inactive | inactive | inactive |  | inactive | inactive |  |  |  |  | inactive |  |  |  |  | 
10 | CCCCCCCCCCCCO | inactive | inactive | inactive | inactive | inactive | inactive | inactive |  | inactive | inactive |  |  |  |  | inactive |  |  |  |  | 
11 | c1ccc2n[nH]nc2c1 | inactive | inactive | inactive | inactive | inactive | inactive | inactive |  | inactive | inactive |  |  |  |  | inactive |  |  |  |  | 
12 | CC[C@H](NC(=O)c1cc(F)ccc1NS(=O)(=O)c1cccc2cccnc12)c1ccccc1 | inactive | inactive |  | inactive | inactive |  | inactive | 32.1 µM (active) | inactive |  |  |  | 71.3 µM (active) |  |  |  | 60.5 µM (active) |  | 9.47 µM (active) | 
13 | CN(C)C(=O)C1(N2CCCCC2)CCN(CC[C@@]2(c3ccc(Cl)c(Cl)c3)CN(C(=O)c3ccccc3)CCO2)CC1 | inactive |  |  |  | inactive |  | inactive |  |  | inactive |  | 47.2 µM (active) | 88.1 µM (active) |  | inactive | 86.8 µM (active) |  | 14.9 µM (active) | 27.1 µM (active) | 
14 | OC12N=C(c3ccccc3)SC1Cc1cc(Cl)ccc12 (stereo not given) |  |  |  |  | inactive | inactive | inactive | 36.4 µM (active) |  |  | 16.7 µM (active) | 0.377 µM (active) | 21.1 µM (active) |  |  | 2.86 µM (active) | 25.2 µM (active) | 35.7 µM (active) |  | 
15 | C[C@]12CC[C@@H]3c4ccc(O)cc4CC[C@H]3[C@@H]1CC[C@H]2O |  | inactive | inactive |  | inactive | inactive | inactive | 75.7 µM (active) | inactive |  | 5.42 µM (active) |  |  |  |  |  | 50 µM (active) | 50 µM (active) |  | 
16 | CC(C)(O)c1ccc(CNC(=O)c2cccnc2Oc2ccc3nonc3c2)cc1 | inactive | inactive | inactive | inactive | inactive | inactive | inactive |  | inactive | inactive |  |  |  |  | inactive |  |  |  |  | 
17 | CCCCOC(=O)c1ccc(O)cc1 | inactive | inactive | inactive | inactive | inactive | inactive | inactive |  | inactive | inactive |  |  |  |  | inactive |  |  |  |  | 
18 | CCOC(=O)O[C@H](C)OC(=O)c1ccc2c(c1)cc(C(=O)NC1CCN(C(C)C)CC1)n2Cc1cc(-c2ccc(Cl)s2)on1 | inactive | inactive | inactive |  | inactive | inactive | inactive |  | inactive | inactive |  |  |  |  | inactive |  |  | 16.9 µM (active) |  | 
